The record followed here is PubChem BioAssay.

Activity calls are given as the source filed them.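 Rule for the calls, unless noted: active = inhibition at or above 50% at 10 µM; inactive = inhibition below 50%.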

Assay [1] is described as follows: inhibitors of TNFa-induced NFkB p65 translocation, primary screen, imaging, HUVEC, MLSMR starter and 10KST1 sets (AID 438;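 active = inhibition above 20% together with a positive visual image hit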;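 note: compound added about 3h40 before a 20 min TNFalpha stimulation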;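 for inhibition: signal is the nuclear over cytoplasmic p65 intensity ratio per well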). To be noted: HUVEC TNFa-induced p65 nuclear translocation; cell count: measured here: nuclei count (cytotoxicity indicator), at 2.08 µM; inhibition: at 2 µM, stronger effect = higher value, 0% TNFa-plus-vehicle, 100% no-TNFa wells.
Assay [2] is described as follows: reduction of polyQ htt aggregates in cells – imaging, exon1htt(103Q)mCFP cells, high-content imaging, primary screen (AID 483;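 active = visual image review flags a hit and inhibition of aggregation exceeds 20%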;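 note: compound exposure lasted 3 days before fixation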;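 for nuclei count: percent of the per-plate median nuclei count of sample wells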). As to conditions: exon1htt(103Q)mCFP cell line, aggregate imaging, at 2 µM; inhibition of aggregation: stronger effect = higher value; nuclei count: measured here: cell count, toxicity.
A short description of assay [3]: endothelial E-selectin expression blockers – imaging, HUVEC, immunofluorescence, MLSMR starter and 10KST1 sets, primary screen (AID 487;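 active = visually confirmed hit in the image check and inhibition above 20%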;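 for inhibition: signal is fraction of cell area covered by stained E-selectin grains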;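 for nuclei count: 100% = median nuclei count of all wells on the same plate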). As to conditions: HUVEC TNFalpha-induced E-selectin immunofluorescence imaging, at 2 µM; inhibition: stronger effect = higher value; nuclei count: measured here: cell number, toxicity.
For assay [4], the target named is Voltage-gated potassium channel subunit beta-2 (Rattus norvegicus) (UniProt P62483). Put plainly: inhibitors of rat Kvbeta2 reductase activity – biochemical, NADPH fluorescence, primary screen (AID 622;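 active = fluorescence slope higher than the sample average by over 3 SD, cut at about -0.22 in these data, passing the limit was not always enough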;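 note: slope of raw intensity against log time taken from 70 to 1610 s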). To be noted: recombinant KvBeta, 4-cyanobenzaldehyde reduction, at 10 µM, stronger effect = higher value.
Chain of Voltage-gated potassium channel subunit beta-2 (Rattus norvegicus) (P62483 whole entry, looked up): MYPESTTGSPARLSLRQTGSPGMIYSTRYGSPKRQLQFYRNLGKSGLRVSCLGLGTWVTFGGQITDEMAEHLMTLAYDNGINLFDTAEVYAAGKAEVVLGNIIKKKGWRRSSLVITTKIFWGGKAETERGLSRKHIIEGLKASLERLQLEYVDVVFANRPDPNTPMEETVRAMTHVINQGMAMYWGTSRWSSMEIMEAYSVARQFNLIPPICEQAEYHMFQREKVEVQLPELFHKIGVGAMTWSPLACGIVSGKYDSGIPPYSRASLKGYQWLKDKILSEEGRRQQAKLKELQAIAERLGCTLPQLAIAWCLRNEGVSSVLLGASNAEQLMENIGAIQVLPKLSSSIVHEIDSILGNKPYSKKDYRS
For assay [5] the target is unchanged. Put plainly: enhancers of rat Kvbeta2 NADPH turnover – biochemical, NADPH fluorescence, primary screen (AID 623;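 active = NADPH fluorescence slope more negative than the mean of all samples by about 3 SD, 99.7% confidence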;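 note: fluorescence intensity change per second fitted from 20 to 320 s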). To be noted: Recombinant KvBeta, NADPH fluorescence decrease slope, 10 min; at 10 µM; stronger effect = lower value.
The target in assay [6] is Alpha-2C adrenergic receptor (Homo sapiens) (UniProt P18825). Put plainly: compounds altering alpha2C-coupled GIRK flux – cell-based, HEK293 alpha2C/GIRK1/2, thallium flux, primary screen (AID 624;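 active = fluorescence slope after compound addition differing from the mean of all screened samples at 99.7% confidence, in either direction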;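 note: slope of fluorescence ratio to pre-addition baseline per second over 15 to 24 s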). To be noted: thallium flux BTC fluorescence, at 10 µM, actives lie on both sides.
Chain of Alpha-2C adrenergic receptor (Homo sapiens) (P18825 whole entry, looked up): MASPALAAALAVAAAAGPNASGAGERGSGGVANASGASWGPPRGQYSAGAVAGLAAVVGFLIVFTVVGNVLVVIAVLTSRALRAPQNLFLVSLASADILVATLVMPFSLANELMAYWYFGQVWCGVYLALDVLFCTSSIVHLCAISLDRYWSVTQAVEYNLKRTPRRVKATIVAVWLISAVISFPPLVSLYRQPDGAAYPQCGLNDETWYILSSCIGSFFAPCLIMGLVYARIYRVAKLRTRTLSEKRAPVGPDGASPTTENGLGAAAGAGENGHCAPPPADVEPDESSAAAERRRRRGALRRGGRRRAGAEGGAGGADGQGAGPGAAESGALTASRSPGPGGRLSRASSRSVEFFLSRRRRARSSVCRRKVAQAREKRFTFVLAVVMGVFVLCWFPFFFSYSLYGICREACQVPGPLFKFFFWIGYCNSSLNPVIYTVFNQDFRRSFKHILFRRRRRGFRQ
Assay [7] is described as follows: blockers of RIG-like receptor reporter activation – cell-based, Sendai virus stimulus, luciferase, 10K MLSCN set, TLR/RLR signaling modifier project, primary screen (AID 602276).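 Note: firefly luciferase from ISG56 promoter only with Renilla not read in this screen; 0% = Sendai virus plus DMSO and 100% = medium plus DMSO without virus.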 To be noted: HEK293 RL24 IRF3 luciferase reporter, at 10 µM, stronger effect = higher value. For orientation: Reporter assays use an easily measured gene product as a stand-in for the process of interest.

Assay [8] is described as follows: TLR3 IRF3 reporter activation blockers – cell-based, poly I:C stimulus, luciferase, 10K MLSCN set, primary screen (AID 602277;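 active = inhibition of the reporter signal at or above 50%; inactive = inhibition below 50%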). To be noted: HEK293-TLR3 RL24 IRF3 luciferase reporter, at 10 µM, stronger effect = higher value.

For the compound `CCOC(=O)Cn1ncc(-c2ccccc2)c1N`, the cell count in assay [1] is 582. Further, the inhibition (usually the relative decrease from the control value, in per cent) in assay [1] is -0.5% (inactive); in assay [3], -51.5% (inactive); in assay [7], -14.7% (inactive); in assay [8], -27.5% (inactive). In addition, the inhibition of aggregation in assay [2] is -6.8% (inactive). Also, the nuclei count in assay [2] came out at 67.2%; in assay [3], 96.2%. The fluorescence slope in assay [4] is -0.48 (inactive). The NADPH fluorescence slope in assay [5] is 2.4e-05 (inactive). Moreover, the slope in assay [6] is 0.0046 (inactive).

As to `Cc1nnc(SC(=O)N2c3ccccc3Sc3ccccc32)s1`, the cell count in assay [1] is 348. Moreover, the inhibition is 12% (inactive) in assay [1], 27.8% (inactive) in assay [3], 5.05% (inactive) in assay [7] and 65.9% (active) in assay [8]. Further, the inhibition of aggregation in assay [2] is 39.8% (active). The nuclei count in assay [2] stood at 99.9%; in assay [3], 107%. The fluorescence slope in assay [4] is -0.31 (inactive). Moreover, in assay [5], the NADPH fluorescence slope was -1.7e-05 (inactive). Further, the slope in assay [6] was 0.00696 (inactive).

As to `O=C(Nc1ccc(N2CCCC2)cc1)c1ccc(Br)o1`, the cell count in assay [1] turned out to be 303. Moreover, the inhibition was -8.4% (inactive) in assay [1], -59.6% (inactive) in assay [3], -34% (inactive) in assay [7] and -152% (inactive) in assay [8]. For the same compound, the inhibition of aggregation in assay [2] is 36.8% (inactive). For the same compound, the figures for the nuclei count in assay [2] and in assay [3] were 94.4% and 94.7%, respectively. Besides, the fluorescence slope in assay [4] is -0.398 (inactive). In addition, in assay [5], the NADPH fluorescence slope is -6.5e-05 (inactive). Moreover, the slope in assay [6] is 0.00868 (inactive).

Regarding `CC1Cc2ccccc2N1C(=O)COC(=O)Cn1nnc(-c2ccccc2)n1` (centres undefined), the cell count in assay [1] turned out to be 543. The inhibition in assay [1] was -9% (inactive); in assay [3], -39.7% (inactive); in assay [7] it was 11% (inactive); in assay [8], 34.2% (inactive). In assay [2], the inhibition of aggregation was -4.6% (inactive). Further, the nuclei count in assay [2] was 96.1%; in assay [3], 123%. For the same compound, in assay [4], the fluorescence slope was -0.583 (inactive). Moreover, the NADPH fluorescence slope in assay [5] is -4e-05 (inactive). Also, the slope in assay [6] was 0.00555 (inactive).

Regarding `CCOc1ccc(N(CC(=O)NC2CCCC(C)C2C)S(=O)(=O)c2c(C)noc2C)cc1` (centres undefined), the cell count in assay [1] was found to be 872. For the same compound, the inhibition in assay [1] was 4% (inactive); in assay [3] it was -33.2% (inactive); in assay [7] it was 1.67% (inactive); in assay [8] it was 38.3% (inactive). Also, the inhibition of aggregation in assay [2] was 20.7% (inactive). The nuclei count in assay [2] came to 131%; in assay [3], 111%. The fluorescence slope in assay [4] was -0.612 (inactive). The NADPH fluorescence slope in assay [5] was 7.5e-06 (inactive). Further, the slope in assay [6] is 0.00653 (inactive).

Turning to `CCCCc1cc2c(c(NC(C)=O)n1)c(=O)oc1ccccc12`, in assay [1], the cell count amounted to 620. Also, the inhibition was -9.4% (inactive) in assay [1], 3.6% (inactive) in assay [3], 12.1% (inactive) in assay [7] and 40.5% (inactive) in assay [8]. Besides, the inhibition of aggregation in assay [2] was 14.7% (inactive). Besides, the nuclei count was determined as 110% in assay [2] and 104% in assay [3]. In addition, the fluorescence slope in assay [4] was -0.509 (inactive). Besides, the NADPH fluorescence slope in assay [5] was -2.7e-05 (inactive). The slope in assay [6] was 0.00617 (inactive).

For the compound `CCOc1ccccc1OCCn1nnc2ccccc21`, in assay [1], the cell count amounted to 312. Besides, the inhibition was -0.2% (inactive) in assay [1], -6.1% (inactive) in assay [3], 1.2% (inactive) in assay [7] and -3.68% (inactive) in assay [8]. The inhibition of aggregation in assay [2] is -1.3% (inactive). Moreover, the nuclei count in assay [2] was 114%; in assay [3], 109%. In assay [4], the fluorescence slope was -0.443 (inactive). Moreover, the NADPH fluorescence slope in assay [5] was -5.5e-05 (inactive). For the same compound, in assay [6], the slope was 0.0043 (inactive).

Consider `CCOC(=O)c1c(N)nn(C(=O)C(C)C)c1-c1ccccc1`, for which the cell count in assay [1] is 690. For the same compound, the inhibition in assay [1] was -2.1% (inactive); in assay [3], 4.3% (inactive); in assay [7], -23.8% (inactive); in assay [8], -5.01% (inactive). In assay [2], the inhibition of aggregation is -5.4% (inactive). The results for the nuclei count in assay [2] and in assay [3] were 112% and 109%, respectively. Moreover, the fluorescence slope in assay [4] was -0.529 (inactive). Moreover, the NADPH fluorescence slope in assay [5] is -1.3e-05 (inactive). In assay [6], the slope is 0.00581 (inactive).

Take `O=C1CCN(C(=O)c2ccccc2)C2CCCCC12` (centres undefined): the cell count in assay [1] stood at 511. Also, the inhibition was -8.7% (inactive) in assay [1], 19.1% (inactive) in assay [3], -7.18% (inactive) in assay [7] and 15.9% (inactive) in assay [8]. Also, in assay [2], the inhibition of aggregation was 4.4% (inactive). Besides, the nuclei count in assay [2] was determined as 41.3%; in assay [3] it was 81.9%. Also, the fluorescence slope in assay [4] is -0.408 (inactive). Besides, in assay [5], the NADPH fluorescence slope was 1.6e-05 (inactive). In addition, the slope in assay [6] is 0.00412 (inactive).

Take `CC(C)[C@H](NC(=O)NCc1ccc(Cl)cc1)C(=O)O`: in assay [1], the cell count worked out at 190. Moreover, the inhibition in assay [1] was -16.4% (inactive); in assay [3], 11.6% (inactive); in assay [7], 13% (inactive); in assay [8], 19.3% (inactive). Further, the inhibition of aggregation in assay [2] was 20.4% (inactive). For the same compound, the results for the nuclei count in assay [2] and in assay [3] were 70.5% and 87.2%, respectively. The fluorescence slope in assay [4] is -0.604 (inactive). In addition, the NADPH fluorescence slope in assay [5] is -3.7e-05 (inactive). Also, the slope in assay [6] was 0.00337 (inactive).

For `C=CCSc1nc2c(c(=O)[nH]c(=O)n2C)n1CC`, the cell count in assay [1] stood at 570. Further, the inhibition in assay [1] is -3% (inactive); in assay [3], -48% (inactive); in assay [7], -5.1% (inactive); in assay [8], 22.4% (inactive). For the same compound, the inhibition of aggregation in assay [2] is 6.3% (inactive). Further, the nuclei count in assay [2] is 36.2%; in assay [3] it was 96.3%. In addition, the fluorescence slope in assay [4] was -0.499 (inactive). In assay [5], the NADPH fluorescence slope was -2.4e-05 (inactive). The slope in assay [6] is 0.00669 (inactive).

Consider `O=C1c2ccccc2C(=O)N1CCN1CCCCC1`, for which the cell count in assay [1] is 528. Further, the inhibition in assay [1] was 0.3% (inactive); in assay [3], -58.5% (inactive); in assay [7], -8.79% (inactive); in assay [8] it was -2.11% (inactive). For the same compound, in assay [2], the inhibition of aggregation was -9.5% (inactive). The figures for the nuclei count in assay [2] and in assay [3] were 113% and 117%, respectively. Further, in assay [4], the fluorescence slope is -0.327 (inactive). The NADPH fluorescence slope in assay [5] is -5e-05 (inactive). The slope in assay [6] was 0.00644 (inactive).

With `CCCCn1nnnc1NCc1cccs1`, the cell count in assay [1] turned out to be 412. The inhibition in assay [1] is 2.9% (inactive); in assay [3], -66.2% (inactive); in assay [7] it was 4.2% (inactive); in assay [8], -0.68% (inactive). In addition, the inhibition of aggregation in assay [2] was 0.4% (inactive). For the same compound, the nuclei count is 105% in assay [2] and 119% in assay [3]. Also, the fluorescence slope in assay [4] is -0.52 (inactive). For the same compound, the NADPH fluorescence slope in assay [5] is -1.2e-05 (inactive). Further, the slope in assay [6] is 0.00631 (inactive).

In the case of `CC(C)c1ccc(CNc2ccc(N3CCOCC3)cc2)cc1`, the cell count in assay [1] is 700. For the same compound, the inhibition was -11.3% (inactive) in assay [1], -54.6% (inactive) in assay [3], -21.7% (inactive) in assay [7] and -43.5% (inactive) in assay [8]. Further, the inhibition of aggregation in assay [2] was -26.2% (inactive). Further, the nuclei count in assay [2] was found to be 117%; in assay [3] it was 119%. For the same compound, the fluorescence slope in assay [4] is -0.316 (inactive). Moreover, the NADPH fluorescence slope in assay [5] was -4.8e-05 (inactive). Moreover, the slope in assay [6] was 0.00466 (inactive).
